# Results reported in publication PMC11006913.
# Numbering of substitutions follows the chain as printed.
# How the values were obtained:
# Assay in all cases: PBM; 200 nM protein, PBS
# Conditions in all cases: dsDNA, one strand shown
# SIX6 [1] = biological target: T1, SIX6 (Homo sapiens, UniProt O95475 114-200, L167I)
# T1 sequence: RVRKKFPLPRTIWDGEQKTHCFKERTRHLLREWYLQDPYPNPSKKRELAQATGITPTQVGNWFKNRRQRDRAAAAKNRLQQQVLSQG
# SIX6 [2] = biological target: T2, SIX6 (Homo sapiens, UniProt O95475 114-200, L143V)
# T2 sequence: T1 sequence with L30V, I54L
# SIX6 [3] = biological target: T3, SIX6 (Homo sapiens, UniProt O95475 114-200, H141N)
# T3 sequence: T1 sequence with H28N, I54L
# SIX6 [4] = biological target: T4, SIX6 (Homo sapiens, UniProt O95475 114-200, T165P)
# T4 sequence: T1 sequence with T52P, I54L
# SIX6 [5] = biological target: T5, SIX6 (Homo sapiens, UniProt O95475 114-200, L167M)
# T5 sequence: T1 sequence with I54M
# SIX6 [6] = biological target: T6, SIX6 (Homo sapiens, UniProt O95475 114-200, L143M)
# T6 sequence: T1 sequence with L30M, I54L
# SIX6 [7] = biological target: T7, SIX6 (Homo sapiens, UniProt O95475 114-200, L143I)
# T7 sequence: T1 sequence with L30I, I54L
# SIX6 [8] = biological target: T8, SIX6 (Homo sapiens, UniProt O95475 114-200, T165G)
# T8 sequence: T1 sequence with T52G, I54L
# SIX6 [9] = biological target: T9, SIX6 (Homo sapiens, UniProt O95475 114-200, T139Q)
# T9 sequence: T1 sequence with T26Q, I54L
# SIX6 [10] = biological target: T10, SIX6 (Homo sapiens, UniProt O95475 114-200, T165A)
# T10 sequence: T1 sequence with T52A, I54L
# SIX6 [11] = biological target: T11, SIX6 (Homo sapiens, UniProt O95475 114-200, L167V)
# T11 sequence: T1 sequence with I54V
# SIX6 [12] = biological target: T12, SIX6 (Homo sapiens, UniProt O95475 114-200)
# T12 sequence: T1 sequence with I54L
# SIX6 [13] = biological target: T13, SIX6 (Homo sapiens, UniProt O95475 114-200, T165I)
# T13 sequence: T1 sequence with T52I, I54L
Sequence,binding signal (SIX6 [1]),binding signal (SIX6 [2]),binding signal (SIX6 [3]),binding signal (SIX6 [4]),binding signal (SIX6 [5]),binding signal (SIX6 [6]),binding signal (SIX6 [7]),binding signal (SIX6 [8]),binding signal (SIX6 [9]),binding signal (SIX6 [10]),binding signal (SIX6 [11]),binding signal (SIX6 [12]),binding signal (SIX6 [13])
GCCTTCGC,"8.84 upbm affinity estimate (log intensity, higher = more binding, comparable within an allelic series)","9.04 upbm affinity estimate (log intensity, higher = more binding, comparable within an allelic series)","8.95 upbm affinity estimate (log intensity, higher = more binding, comparable within an allelic series)","9.09 upbm affinity estimate (log intensity, higher = more binding, comparable within an allelic series)","8.82 upbm affinity estimate (log intensity, higher = more binding, comparable within an allelic series)","9.06 upbm affinity estimate (log intensity, higher = more binding, comparable within an allelic series)","8.98 upbm affinity estimate (log intensity, higher = more binding, comparable within an allelic series)","8.83 upbm affinity estimate (log intensity, higher = more binding, comparable within an allelic series)","8.96 upbm affinity estimate (log intensity, higher = more binding, comparable within an allelic series)","8.83 upbm affinity estimate (log intensity, higher = more binding, comparable within an allelic series)","8.91 upbm affinity estimate (log intensity, higher = more binding, comparable within an allelic series)","8.85 upbm affinity estimate (log intensity, higher = more binding, comparable within an allelic series)","8.83 upbm affinity estimate (log intensity, higher = more binding, comparable within an allelic series)"
GTATCACA,"11.4 upbm affinity estimate (log intensity, higher = more binding, comparable within an allelic series)","10.4 upbm affinity estimate (log intensity, higher = more binding, comparable within an allelic series)","11.4 upbm affinity estimate (log intensity, higher = more binding, comparable within an allelic series)","9.83 upbm affinity estimate (log intensity, higher = more binding, comparable within an allelic series)","10.8 upbm affinity estimate (log intensity, higher = more binding, comparable within an allelic series)","11.2 upbm affinity estimate (log intensity, higher = more binding, comparable within an allelic series)","10.5 upbm affinity estimate (log intensity, higher = more binding, comparable within an allelic series)","11.6 upbm affinity estimate (log intensity, higher = more binding, comparable within an allelic series)","11.4 upbm affinity estimate (log intensity, higher = more binding, comparable within an allelic series)","11.4 upbm affinity estimate (log intensity, higher = more binding, comparable within an allelic series)","11.2 upbm affinity estimate (log intensity, higher = more binding, comparable within an allelic series)","11.2 upbm affinity estimate (log intensity, higher = more binding, comparable within an allelic series)","11.2 upbm affinity estimate (log intensity, higher = more binding, comparable within an allelic series)"
GTGATACA,"11.4 upbm affinity estimate (log intensity, higher = more binding, comparable within an allelic series)","10.4 upbm affinity estimate (log intensity, higher = more binding, comparable within an allelic series)","11.4 upbm affinity estimate (log intensity, higher = more binding, comparable within an allelic series)","9.76 upbm affinity estimate (log intensity, higher = more binding, comparable within an allelic series)","10.8 upbm affinity estimate (log intensity, higher = more binding, comparable within an allelic series)","11.2 upbm affinity estimate (log intensity, higher = more binding, comparable within an allelic series)","10.4 upbm affinity estimate (log intensity, higher = more binding, comparable within an allelic series)","11.3 upbm affinity estimate (log intensity, higher = more binding, comparable within an allelic series)","11.3 upbm affinity estimate (log intensity, higher = more binding, comparable within an allelic series)","11.3 upbm affinity estimate (log intensity, higher = more binding, comparable within an allelic series)","11.1 upbm affinity estimate (log intensity, higher = more binding, comparable within an allelic series)","11 upbm affinity estimate (log intensity, higher = more binding, comparable within an allelic series)","11.2 upbm affinity estimate (log intensity, higher = more binding, comparable within an allelic series)"
CGTGATAC,"11.2 upbm affinity estimate (log intensity, higher = more binding, comparable within an allelic series)","10.3 upbm affinity estimate (log intensity, higher = more binding, comparable within an allelic series)","11.3 upbm affinity estimate (log intensity, higher = more binding, comparable within an allelic series)","9.72 upbm affinity estimate (log intensity, higher = more binding, comparable within an allelic series)","10.6 upbm affinity estimate (log intensity, higher = more binding, comparable within an allelic series)","11.1 upbm affinity estimate (log intensity, higher = more binding, comparable within an allelic series)","10.4 upbm affinity estimate (log intensity, higher = more binding, comparable within an allelic series)","11.3 upbm affinity estimate (log intensity, higher = more binding, comparable within an allelic series)","11.3 upbm affinity estimate (log intensity, higher = more binding, comparable within an allelic series)","11.2 upbm affinity estimate (log intensity, higher = more binding, comparable within an allelic series)","10.9 upbm affinity estimate (log intensity, higher = more binding, comparable within an allelic series)","11 upbm affinity estimate (log intensity, higher = more binding, comparable within an allelic series)","11 upbm affinity estimate (log intensity, higher = more binding, comparable within an allelic series)"
AGTGTATC,"11 upbm affinity estimate (log intensity, higher = more binding, comparable within an allelic series)","10.3 upbm affinity estimate (log intensity, higher = more binding, comparable within an allelic series)","11 upbm affinity estimate (log intensity, higher = more binding, comparable within an allelic series)","9.91 upbm affinity estimate (log intensity, higher = more binding, comparable within an allelic series)","10.7 upbm affinity estimate (log intensity, higher = more binding, comparable within an allelic series)","11 upbm affinity estimate (log intensity, higher = more binding, comparable within an allelic series)","10.4 upbm affinity estimate (log intensity, higher = more binding, comparable within an allelic series)","11.1 upbm affinity estimate (log intensity, higher = more binding, comparable within an allelic series)","11.3 upbm affinity estimate (log intensity, higher = more binding, comparable within an allelic series)","11 upbm affinity estimate (log intensity, higher = more binding, comparable within an allelic series)","10.8 upbm affinity estimate (log intensity, higher = more binding, comparable within an allelic series)","11 upbm affinity estimate (log intensity, higher = more binding, comparable within an allelic series)","10.9 upbm affinity estimate (log intensity, higher = more binding, comparable within an allelic series)"
ATGATACG,"11.2 upbm affinity estimate (log intensity, higher = more binding, comparable within an allelic series)","10.3 upbm affinity estimate (log intensity, higher = more binding, comparable within an allelic series)","11.2 upbm affinity estimate (log intensity, higher = more binding, comparable within an allelic series)","9.78 upbm affinity estimate (log intensity, higher = more binding, comparable within an allelic series)","10.6 upbm affinity estimate (log intensity, higher = more binding, comparable within an allelic series)","11 upbm affinity estimate (log intensity, higher = more binding, comparable within an allelic series)","10.4 upbm affinity estimate (log intensity, higher = more binding, comparable within an allelic series)","11.3 upbm affinity estimate (log intensity, higher = more binding, comparable within an allelic series)","11.2 upbm affinity estimate (log intensity, higher = more binding, comparable within an allelic series)","11.1 upbm affinity estimate (log intensity, higher = more binding, comparable within an allelic series)","11 upbm affinity estimate (log intensity, higher = more binding, comparable within an allelic series)","11 upbm affinity estimate (log intensity, higher = more binding, comparable within an allelic series)","10.9 upbm affinity estimate (log intensity, higher = more binding, comparable within an allelic series)"
ATCGATAC,"11.2 upbm affinity estimate (log intensity, higher = more binding, comparable within an allelic series)","10.5 upbm affinity estimate (log intensity, higher = more binding, comparable within an allelic series)","11.2 upbm affinity estimate (log intensity, higher = more binding, comparable within an allelic series)","9.79 upbm affinity estimate (log intensity, higher = more binding, comparable within an allelic series)","10.6 upbm affinity estimate (log intensity, higher = more binding, comparable within an allelic series)","10.9 upbm affinity estimate (log intensity, higher = more binding, comparable within an allelic series)","10.3 upbm affinity estimate (log intensity, higher = more binding, comparable within an allelic series)","11.2 upbm affinity estimate (log intensity, higher = more binding, comparable within an allelic series)","11.3 upbm affinity estimate (log intensity, higher = more binding, comparable within an allelic series)","11.1 upbm affinity estimate (log intensity, higher = more binding, comparable within an allelic series)","11 upbm affinity estimate (log intensity, higher = more binding, comparable within an allelic series)","11 upbm affinity estimate (log intensity, higher = more binding, comparable within an allelic series)","11 upbm affinity estimate (log intensity, higher = more binding, comparable within an allelic series)"
